PubChem BioAssay (Tox21)
Records with an inconclusive call do not appear. A call without a number means that no potency is given here. Values without a mark were called inactive. Active and inactive are the calls of the source. Unless noted, the call rests on the fitted dose curve; in most records, active means well fitted curve in the direction sought with a large enough effect in the repeat runs; inconclusive means weak or mixed curves; inactive means no such curve, though single readings can be large; an effect the other way counts as inactive or inconclusive.

Columns and labels:
[1] = qHTS assay to identify small molecule antagonists of the thyroid receptor (TR) signaling pathway (AID 743065); further: nearly all actives have a fitted effect of over 55% in size; further: potency means the concentration at half of the fitted maximal effect
Method in brief: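 GH3.TRE-Luc rat pituitary cells (two TREs driving luciferase) were dosed with compound, then stimulated with 1 nM T3 (final) for 23.5 h at 37 C. ONE-Glo luminescence was the read-out, with CellTiter-Fluor fluorescence as the cytotoxicity counter-screen.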

[2] = test system: thyroid hormone receptor (rat, GH3 cells); assay: qHTS assay to identify small molecule agonists of the thyroid receptor (TR) signaling pathway (AID 743066; calls by dose curve)
[3] = biological target: Estrogen receptor (Homo sapiens) (UniProt P03372); assay: qHTS assay to identify small molecule antagonists of the estrogen receptor alpha (ER-alpha) signaling pathway (AID 743069; active means well fitted curve in the direction sought with a large enough effect in the signal ratio in the repeat runs, not every such curve was filed as active; the % refers to the signal ratio)
Method in brief: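 Beta-lactamase FRET fluorescence is read after 2 hr at room temperature with LiveBLAzer B/G substrate. Before that, ER-alpha-bla HEK293 cells sit 4 hr after plating, then receive compound plus 17beta-estradiol and incubate 18 hr at 37C.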

[4] = biological target: Estrogen receptor (Homo sapiens) (UniProt P03372); assay: qHTS assay to identify small molecule agonists of the estrogen receptor alpha (ER-alpha) signaling pathway (AID 743075; calls by dose curve;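 further: HEK293 GripTite cells with ER-alpha and UAS-driven beta-lactamase reporter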)
[5] = biological target: Estrogen receptor (Homo sapiens) (UniProt P03372); assay: qHTS assay to identify small molecule agonists of the estrogen receptor alpha (ER-alpha) signaling pathway using the BG1 cell line (AID 743079); further: nearly all actives have a fitted effect of over 20% in size; further: potency means the concentration at half of the fitted maximal effect
[6] = qHTS assay to identify small molecule antagonists of the estrogen receptor alpha (ER-alpha) signaling pathway using the BG1 cell line (AID 743080; calls by dose curve;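 further: BG1 cells stimulated with 17beta-estradiol alongside compound; series mostly up to about 70 µM; nearly all actives have a fitted effect of over 25% in size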)
Method in brief: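 Luminescence from a 4×ERE-luciferase reporter in BG1-Luc-4E2 cells served as read-out. Cells, pre-cultured 5 days in stripped-serum phenol-red-free medium, were exposed to compound with 17beta-estradiol co-stimulation for 21.5 h at 37 C.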

Aromatase (Homo sapiens) = Aromatase (Homo sapiens) (UniProt P11511); assay: qHTS assay to identify aromatase inhibitors (AID 743083); further: series mostly up to about 70 µM; nearly all actives have a fitted effect of over 55% in size
[7] = qHTS assay to identify small molecule antagonists of the estrogen receptor alpha (ER-alpha) signaling pathway - cell viability counter screen (AID 743074; calls by dose curve;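 further: HEK293 cells carrying ER-alpha-UAS-bla reporter stimulated with 17beta-estradiol; nearly all actives have a fitted effect of over 45% in size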)
[8] = qHTS assay to identify small molecule antagonists of the estrogen receptor alpha (ER-alpha) signaling pathway using the BG1 cell line - cell viability counter screen (AID 743081);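 further: compound given together with 17beta-estradiol as the ER stimulus; series mostly up to about 70 µM; nearly all actives have a fitted effect of over 45% in size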

Sequence of Aromatase (Homo sapiens) (P11511 whole entry, looked up): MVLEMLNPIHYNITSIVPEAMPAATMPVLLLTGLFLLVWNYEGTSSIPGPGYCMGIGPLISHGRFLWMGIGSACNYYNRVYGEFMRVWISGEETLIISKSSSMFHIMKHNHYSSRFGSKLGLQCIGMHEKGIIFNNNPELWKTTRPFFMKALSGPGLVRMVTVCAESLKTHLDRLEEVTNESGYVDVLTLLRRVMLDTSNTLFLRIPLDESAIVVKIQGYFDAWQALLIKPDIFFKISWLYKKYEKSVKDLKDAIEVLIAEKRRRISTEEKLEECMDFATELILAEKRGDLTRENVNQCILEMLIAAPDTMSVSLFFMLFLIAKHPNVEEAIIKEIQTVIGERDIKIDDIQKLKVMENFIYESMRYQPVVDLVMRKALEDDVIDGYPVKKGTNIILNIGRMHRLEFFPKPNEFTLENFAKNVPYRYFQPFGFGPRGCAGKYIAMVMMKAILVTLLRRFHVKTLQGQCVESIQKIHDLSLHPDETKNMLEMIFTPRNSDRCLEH
Sequence of Estrogen receptor (Homo sapiens) (P03372 whole entry, looked up): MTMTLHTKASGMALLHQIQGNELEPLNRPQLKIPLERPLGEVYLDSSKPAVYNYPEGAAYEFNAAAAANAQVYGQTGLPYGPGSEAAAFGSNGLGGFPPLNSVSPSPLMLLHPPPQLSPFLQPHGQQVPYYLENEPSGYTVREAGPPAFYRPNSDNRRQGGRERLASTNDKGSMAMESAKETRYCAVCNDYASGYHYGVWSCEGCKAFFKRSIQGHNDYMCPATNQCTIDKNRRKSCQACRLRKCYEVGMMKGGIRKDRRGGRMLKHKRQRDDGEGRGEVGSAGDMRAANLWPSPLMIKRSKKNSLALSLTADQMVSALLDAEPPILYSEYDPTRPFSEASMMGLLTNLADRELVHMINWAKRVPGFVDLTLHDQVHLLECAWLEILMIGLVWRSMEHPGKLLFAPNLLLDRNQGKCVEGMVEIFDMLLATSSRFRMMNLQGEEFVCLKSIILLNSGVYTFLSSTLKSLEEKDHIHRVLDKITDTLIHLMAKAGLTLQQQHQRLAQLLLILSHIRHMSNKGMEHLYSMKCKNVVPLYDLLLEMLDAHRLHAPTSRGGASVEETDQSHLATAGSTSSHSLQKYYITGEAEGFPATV

## CC1=C(C(=O)O)N2C(=O)[C@@H](NC(=O)[C@H](N)C3=CCC=CC3)[C@H]2SC1
[1]
  Potency: inactive
[2]
  outcome: inactive
[3]
  outcome: inactive
[4]
  Potency: inactive
[5]
  Potency: inactive
[6]
  outcome: inactive
Aromatase (Homo sapiens)
  outcome: inactive

## CC1=NN(c2ccc(S(=O)(=O)O)cc2)C(=O)C1
[1]
  Potency: inactive
[2]
  outcome: inactive
[7]
  outcome: inactive
[8]
  Potency: inactive
Aromatase (Homo sapiens)
  outcome: inactive

## CCCC(=O)Nc1ccc(OCC(O)CNC(C)C)c(C(C)=O)c1 (configuration not stated)
[3]
  outcome: inactive
[7]
  outcome: inactive
[4]
  Potency: inactive
[5]
  Potency: inactive
[6]
  outcome: inactive
[8]
  Potency: inactive
Aromatase (Homo sapiens)
  outcome: inactive

## COc1c2occc2c(OC)c2c(=O)cc(C)oc12
[1]
  Potency: inactive
[2]
  outcome: inactive
[8]
  Potency: inactive
Aromatase (Homo sapiens)
  outcome: inactive

## CC(=O)O[Si](C)(OC(C)=O)OC(C)=O
[1]
  Potency: inactive
[2]
  outcome: inactive
[7]
  outcome: inactive
[8]
  Potency: inactive
Aromatase (Homo sapiens)
  outcome: inactive

## OCC1(CO)COCOC1
[1]
  Potency: inactive
[2]
  outcome: inactive
[7]
  outcome: inactive
[8]
  Potency: inactive
Aromatase (Homo sapiens)
  outcome: inactive

## C=C(C)C1CC=C(C)C(=O)C1 (configuration not stated)
[1]
  Potency: inactive
[2]
  outcome: inactive
[7]
  outcome: inactive
[8]
  Potency: inactive
Aromatase (Homo sapiens)
  outcome: inactive

## CC(C)(CO)C(O)C(=O)NCCCO (configuration not stated)
[3]
  outcome: inactive
[7]
  outcome: inactive
[4]
  Potency: inactive
[5]
  Potency: inactive
[6]
  outcome: inactive
[8]
  Potency: inactive
Aromatase (Homo sapiens)
  outcome: inactive

## CC1CCc2c(N3CCC(O)CC3)c(F)cc3c(=O)c(C(=O)O)cn1c23 (configuration not stated)
[1]
  Potency: inactive
[2]
  outcome: inactive
[7]
  outcome: inactive
[4]
  Potency: inactive
[5]
  Potency: inactive
[6]
  outcome: inactive
[8]
  Potency: inactive
Aromatase (Homo sapiens)
  outcome: inactive

## CC(C)CO
[1]
  Potency: inactive
[2]
  outcome: inactive
[3]
  outcome: inactive
[7]
  outcome: inactive
[4]
  Potency: inactive
[5]
  Potency: inactive
[6]
  outcome: inactive
[8]
  Potency: inactive
Aromatase (Homo sapiens)
  outcome: inactive

## CCOC(CN1CCN(CC(C)C(=O)c2ccccc2)CC1)c1ccccc1 (configuration not stated)
[2]
  outcome: inactive
[7]
  outcome: inactive
[8]
  Potency: inactive

## CCCC(=O)OCCC(C)CCC=C(C)C (configuration not stated)
[1]
  Potency: inactive
[2]
  outcome: inactive
[7]
  outcome: inactive
[8]
  Potency: inactive
Aromatase (Homo sapiens)
  outcome: inactive

## Cn1c(=O)c2[nH]c(Br)nc2n(C)c1=O
[1]
  Potency: 26.6 µM (active)
[2]
  outcome: inactive
[7]
  outcome: inactive
[8]
  Potency: inactive
Aromatase (Homo sapiens)
  outcome: inactive

## OCC(O)CN1CCN(c2ccccc2)CC1 (configuration not stated)
[1]
  Potency: inactive
[2]
  outcome: inactive
[7]
  outcome: inactive
[8]
  Potency: inactive
Aromatase (Homo sapiens)
  outcome: inactive

## CC(C)OC(=O)OCOP(=O)(CO[C@H](C)Cn1cnc2c(N)ncnc21)OCOC(=O)OC(C)C
[2]
  outcome: inactive
[3]
  outcome: inactive
[7]
  outcome: inactive
[4]
  Potency: inactive
[5]
  Potency: inactive
[6]
  outcome: inactive
[8]
  Potency: inactive

## CC(=O)CCC1=C(C)CCCC1(C)C
[1]
  Potency: inactive
[2]
  outcome: inactive
[7]
  outcome: inactive
[5]
  Potency: inactive
[6]
  outcome: inactive
[8]
  Potency: inactive
Aromatase (Homo sapiens)
  outcome: inactive

## COc1cc2c(cc1OC)C(=O)C(CC1CCN(Cc3ccccc3)CC1)C2 (configuration not stated)
[1]
  Potency: 26.6 µM (active)
[2]
  outcome: inactive
[7]
  outcome: inactive
[4]
  Potency: inactive
[5]
  Potency: 26.6 µM (active)
[8]
  Potency: inactive
Aromatase (Homo sapiens)
  outcome: inactive

## CN(C)CCCCl
[1]
  Potency: inactive
[2]
  outcome: inactive
[3]
  outcome: inactive
[7]
  outcome: inactive
[4]
  Potency: inactive
[6]
  outcome: inactive
[8]
  Potency: inactive
Aromatase (Homo sapiens)
  outcome: inactive

## O=C(Cl)c1ccccc1[N+](=O)[O-]
[1]
  Potency: inactive
[2]
  outcome: inactive
[7]
  outcome: inactive
[8]
  Potency: inactive
Aromatase (Homo sapiens)
  outcome: inactive

## Cc1ccc(C)c([N+](=O)[O-])c1
[1]
  Potency: inactive
[2]
  outcome: inactive
[7]
  outcome: inactive
[8]
  Potency: inactive
Aromatase (Homo sapiens)
  outcome: inactive

## CC(=O)C1C(=O)C=C(C)OC1=O (configuration not stated)
[1]
  Potency: inactive
[2]
  outcome: inactive
[3]
  outcome: inactive
[4]
  Potency: inactive
[5]
  Potency: inactive
[6]
  outcome: inactive
[8]
  Potency: inactive
Aromatase (Homo sapiens)
  outcome: inactive

## NCC1(Cc2noc(=O)[nH]2)CCCCC1
[3]
  outcome: inactive
[7]
  outcome: inactive
[4]
  Potency: inactive
[5]
  Potency: inactive
[6]
  outcome: inactive
[8]
  Potency: inactive
Aromatase (Homo sapiens)
  outcome: inactive

## CCCC(=O)OC/C=C(\C)CCC=C(C)C
[1]
  Potency: inactive
[2]
  outcome: inactive
[3]
  outcome: inactive
[7]
  outcome: inactive
[4]
  Potency: inactive
[5]
  Potency: inactive
[6]
  outcome: inactive
Aromatase (Homo sapiens)
  outcome: inactive

## CCC(=O)CC
[1]
  Potency: inactive
[2]
  outcome: inactive
[7]
  outcome: inactive
[8]
  Potency: inactive
Aromatase (Homo sapiens)
  outcome: inactive
